By residual activity is commonly meant the signal under treatment as a percentage of the control signal.

The source of these data is ChEMBL document CHEMBL2218924, “A broad activity screen in support of a chemogenomic map for kinase signalling research and drug discovery” (Biochem J, 2013).

Assay [1] deals with T1, Serine/threonine-protein kinase TBK1 (Homo sapiens) (UniProt Q9UHD2).
T1 sequence (whole entry): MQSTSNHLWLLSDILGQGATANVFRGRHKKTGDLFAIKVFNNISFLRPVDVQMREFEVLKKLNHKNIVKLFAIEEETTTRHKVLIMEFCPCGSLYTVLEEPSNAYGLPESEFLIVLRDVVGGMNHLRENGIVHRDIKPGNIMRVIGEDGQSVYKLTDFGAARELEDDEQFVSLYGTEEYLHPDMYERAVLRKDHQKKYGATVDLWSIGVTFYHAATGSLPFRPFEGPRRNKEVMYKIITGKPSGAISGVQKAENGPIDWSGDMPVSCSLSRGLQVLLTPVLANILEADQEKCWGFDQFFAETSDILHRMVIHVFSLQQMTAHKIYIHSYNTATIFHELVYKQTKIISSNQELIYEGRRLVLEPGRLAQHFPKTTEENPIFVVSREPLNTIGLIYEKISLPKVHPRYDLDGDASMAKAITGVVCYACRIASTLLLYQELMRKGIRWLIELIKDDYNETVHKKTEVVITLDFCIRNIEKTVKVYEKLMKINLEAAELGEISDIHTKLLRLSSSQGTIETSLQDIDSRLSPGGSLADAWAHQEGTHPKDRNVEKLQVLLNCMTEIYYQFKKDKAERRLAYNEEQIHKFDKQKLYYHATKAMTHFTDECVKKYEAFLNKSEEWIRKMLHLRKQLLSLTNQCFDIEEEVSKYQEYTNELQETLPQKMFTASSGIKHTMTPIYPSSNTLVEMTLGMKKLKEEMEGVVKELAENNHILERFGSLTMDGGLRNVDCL
As to conditions: at 10 µM.

Assay [2] addresses T2, TGF-beta receptor type-1 (Homo sapiens) (UniProt P36897).
T2 sequence (whole entry): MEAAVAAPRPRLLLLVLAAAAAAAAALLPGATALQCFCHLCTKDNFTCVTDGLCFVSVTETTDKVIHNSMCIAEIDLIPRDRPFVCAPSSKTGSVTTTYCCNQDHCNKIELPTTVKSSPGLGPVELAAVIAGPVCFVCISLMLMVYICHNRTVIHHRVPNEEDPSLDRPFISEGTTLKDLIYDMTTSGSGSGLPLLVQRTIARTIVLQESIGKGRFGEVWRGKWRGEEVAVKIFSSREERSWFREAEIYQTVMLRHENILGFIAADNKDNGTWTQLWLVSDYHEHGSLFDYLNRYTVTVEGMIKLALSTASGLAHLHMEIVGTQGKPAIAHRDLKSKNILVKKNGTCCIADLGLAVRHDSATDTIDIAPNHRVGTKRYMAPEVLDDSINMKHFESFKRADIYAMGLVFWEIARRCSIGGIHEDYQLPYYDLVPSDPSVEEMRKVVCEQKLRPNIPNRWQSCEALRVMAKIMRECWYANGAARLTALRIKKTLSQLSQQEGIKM
As to conditions: at 1 µM.

The target of assay [3] is T2, TGF-beta receptor type-1 (Homo sapiens). As to conditions: at 10 µM.
Assay [4] deals with T3, Inhibitor of nuclear factor kappa-B kinase subunit alpha (Homo sapiens) (UniProt O15111).
T3 sequence (whole entry): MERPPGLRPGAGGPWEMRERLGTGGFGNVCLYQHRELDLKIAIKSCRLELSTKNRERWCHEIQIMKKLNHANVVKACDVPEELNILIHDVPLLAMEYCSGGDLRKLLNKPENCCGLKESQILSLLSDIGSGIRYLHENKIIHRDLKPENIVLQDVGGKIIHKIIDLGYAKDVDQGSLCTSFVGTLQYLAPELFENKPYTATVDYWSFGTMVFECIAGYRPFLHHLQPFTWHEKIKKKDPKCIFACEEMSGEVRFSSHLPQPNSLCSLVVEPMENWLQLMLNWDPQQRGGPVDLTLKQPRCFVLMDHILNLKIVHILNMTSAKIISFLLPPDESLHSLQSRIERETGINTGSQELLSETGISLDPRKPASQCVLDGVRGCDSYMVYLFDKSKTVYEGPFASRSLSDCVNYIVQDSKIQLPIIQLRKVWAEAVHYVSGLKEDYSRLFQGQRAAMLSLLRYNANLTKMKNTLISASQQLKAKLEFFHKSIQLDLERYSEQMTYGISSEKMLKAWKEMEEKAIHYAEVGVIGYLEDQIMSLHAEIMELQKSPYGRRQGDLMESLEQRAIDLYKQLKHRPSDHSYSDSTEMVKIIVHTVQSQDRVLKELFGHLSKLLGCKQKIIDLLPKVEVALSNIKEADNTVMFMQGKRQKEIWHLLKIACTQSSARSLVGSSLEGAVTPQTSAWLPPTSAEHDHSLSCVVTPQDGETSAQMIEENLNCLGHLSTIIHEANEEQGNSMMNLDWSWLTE
As to conditions: at 1 µM.

Assay [5] has as its target T3, Inhibitor of nuclear factor kappa-B kinase subunit alpha (Homo sapiens). As to conditions: at 10 µM.
Assay [6] deals with T4, Inhibitor of nuclear factor kappa-B kinase subunit beta (Homo sapiens) (UniProt O14920).
T4 sequence (whole entry): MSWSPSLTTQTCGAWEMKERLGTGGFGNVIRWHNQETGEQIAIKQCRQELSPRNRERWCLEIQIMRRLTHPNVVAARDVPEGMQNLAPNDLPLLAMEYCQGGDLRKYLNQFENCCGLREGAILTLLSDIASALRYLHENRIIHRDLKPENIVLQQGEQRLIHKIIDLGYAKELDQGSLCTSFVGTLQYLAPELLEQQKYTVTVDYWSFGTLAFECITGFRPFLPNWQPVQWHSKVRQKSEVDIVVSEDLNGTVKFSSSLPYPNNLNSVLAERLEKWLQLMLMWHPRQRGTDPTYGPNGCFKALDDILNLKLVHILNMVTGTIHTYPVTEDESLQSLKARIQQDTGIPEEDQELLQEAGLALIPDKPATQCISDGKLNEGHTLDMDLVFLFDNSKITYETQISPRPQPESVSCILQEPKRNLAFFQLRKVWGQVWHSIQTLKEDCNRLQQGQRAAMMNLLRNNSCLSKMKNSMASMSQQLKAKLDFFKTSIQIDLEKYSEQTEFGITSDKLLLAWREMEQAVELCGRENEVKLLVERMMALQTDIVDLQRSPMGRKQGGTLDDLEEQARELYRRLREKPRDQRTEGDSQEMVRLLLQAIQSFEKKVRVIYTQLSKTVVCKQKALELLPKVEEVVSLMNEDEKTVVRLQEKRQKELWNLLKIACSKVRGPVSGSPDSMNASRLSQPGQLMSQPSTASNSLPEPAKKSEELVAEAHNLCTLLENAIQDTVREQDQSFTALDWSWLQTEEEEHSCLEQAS
As to conditions: at 1 µM.

The target of assay [7] is T4, Inhibitor of nuclear factor kappa-B kinase subunit beta (Homo sapiens). As to conditions: at 10 µM.
The target of assay [8] is Interleukin-1 receptor-associated kinase 1 (Homo sapiens) (UniProt P51617). As to conditions: at 1 µM.
For assay [9] the target is unchanged. As to conditions: at 10 µM.
Assay [10] deals with T5, Interleukin-1 receptor-associated kinase 4 (Homo sapiens) (UniProt Q9NWZ3).
T5 sequence (whole entry): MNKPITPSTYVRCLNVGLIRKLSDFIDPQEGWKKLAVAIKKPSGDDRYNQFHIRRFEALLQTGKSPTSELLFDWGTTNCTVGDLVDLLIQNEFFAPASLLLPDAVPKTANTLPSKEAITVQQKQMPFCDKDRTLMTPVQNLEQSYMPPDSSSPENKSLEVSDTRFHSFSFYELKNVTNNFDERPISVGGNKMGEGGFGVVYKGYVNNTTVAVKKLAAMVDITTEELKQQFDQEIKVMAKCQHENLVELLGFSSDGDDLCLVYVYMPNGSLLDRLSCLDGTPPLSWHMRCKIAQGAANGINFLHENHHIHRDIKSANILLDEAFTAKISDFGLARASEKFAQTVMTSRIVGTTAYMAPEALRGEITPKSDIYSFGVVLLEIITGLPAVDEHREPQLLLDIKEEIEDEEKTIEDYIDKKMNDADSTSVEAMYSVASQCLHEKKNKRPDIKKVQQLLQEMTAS
As to conditions: at 1 µM.

Assay [11] has as its target T5, Interleukin-1 receptor-associated kinase 4 (Homo sapiens). As to conditions: at 10 µM.
The target in assay [12] is Insulin receptor-related protein (Homo sapiens) (UniProt P14616). As to conditions: at 1 µM.
For assay [13], the target named is Insulin-like growth factor 1 receptor (Homo sapiens) (UniProt P08069). As to conditions: at 10 µM.
Assay [14] concerns the target Insulin receptor-related protein (Homo sapiens) (UniProt P14616). As to conditions: at 10 µM.
For assay [15], the target named is T6, Tyrosine-protein kinase ITK/TSK (Homo sapiens) (UniProt Q08881).
T6 sequence (whole entry): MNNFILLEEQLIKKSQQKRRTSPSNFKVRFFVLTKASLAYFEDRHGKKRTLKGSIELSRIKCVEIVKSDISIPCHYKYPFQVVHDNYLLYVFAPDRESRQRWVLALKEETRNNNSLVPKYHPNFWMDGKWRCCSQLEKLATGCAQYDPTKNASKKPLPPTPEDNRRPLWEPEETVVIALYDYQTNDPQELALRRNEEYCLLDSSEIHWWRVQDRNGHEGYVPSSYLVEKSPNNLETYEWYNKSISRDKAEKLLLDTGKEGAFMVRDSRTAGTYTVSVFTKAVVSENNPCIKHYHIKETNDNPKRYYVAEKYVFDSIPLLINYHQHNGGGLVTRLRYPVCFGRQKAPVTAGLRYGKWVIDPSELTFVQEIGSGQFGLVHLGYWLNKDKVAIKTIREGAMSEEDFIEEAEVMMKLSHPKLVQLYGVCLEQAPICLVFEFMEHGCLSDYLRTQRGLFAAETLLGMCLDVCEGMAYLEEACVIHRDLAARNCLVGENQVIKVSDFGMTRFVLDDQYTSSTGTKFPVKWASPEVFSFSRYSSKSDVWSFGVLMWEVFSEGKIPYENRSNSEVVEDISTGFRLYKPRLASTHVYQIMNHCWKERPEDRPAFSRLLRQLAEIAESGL
As to conditions: at 1 µM.

For assay [16], the target named is Insulin-like growth factor 1 receptor (Homo sapiens) (UniProt P08069). As to conditions: at 1 µM.
In assay [17] the target is Insulin receptor (Homo sapiens) (UniProt P06213). As to conditions: at 1 µM.
For assay [18] the target is unchanged. As to conditions: at 10 µM.
Assay [19] has the same target. As to conditions: at 1 µM. The source holds these as a separate data set.
Assay [20] shares this target. As to conditions: at 10 µM. This is another data set of the same source.

Chain of Interleukin-1 receptor-associated kinase 1 (Homo sapiens) (P51617 whole entry, looked up): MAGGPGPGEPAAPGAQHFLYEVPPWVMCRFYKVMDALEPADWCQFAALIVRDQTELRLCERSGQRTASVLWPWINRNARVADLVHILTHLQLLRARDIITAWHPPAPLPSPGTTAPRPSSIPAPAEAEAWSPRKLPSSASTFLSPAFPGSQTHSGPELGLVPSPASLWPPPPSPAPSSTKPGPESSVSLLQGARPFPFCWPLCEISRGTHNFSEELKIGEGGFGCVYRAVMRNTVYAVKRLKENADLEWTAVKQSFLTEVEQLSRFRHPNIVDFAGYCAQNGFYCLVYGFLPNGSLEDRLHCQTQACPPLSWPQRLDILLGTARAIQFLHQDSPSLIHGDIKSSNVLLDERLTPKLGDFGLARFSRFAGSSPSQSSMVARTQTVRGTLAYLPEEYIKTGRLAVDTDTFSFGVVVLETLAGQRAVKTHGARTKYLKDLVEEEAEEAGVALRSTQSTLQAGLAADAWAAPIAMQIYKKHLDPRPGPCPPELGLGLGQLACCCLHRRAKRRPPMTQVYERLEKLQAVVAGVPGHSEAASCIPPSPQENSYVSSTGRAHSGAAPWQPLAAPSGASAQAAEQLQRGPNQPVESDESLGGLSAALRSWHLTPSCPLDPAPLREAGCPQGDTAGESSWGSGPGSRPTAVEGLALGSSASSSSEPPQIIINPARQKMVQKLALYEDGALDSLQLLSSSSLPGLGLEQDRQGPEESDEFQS
Chain of Insulin-like growth factor 1 receptor (Homo sapiens) (P08069 31-736 limits assumed): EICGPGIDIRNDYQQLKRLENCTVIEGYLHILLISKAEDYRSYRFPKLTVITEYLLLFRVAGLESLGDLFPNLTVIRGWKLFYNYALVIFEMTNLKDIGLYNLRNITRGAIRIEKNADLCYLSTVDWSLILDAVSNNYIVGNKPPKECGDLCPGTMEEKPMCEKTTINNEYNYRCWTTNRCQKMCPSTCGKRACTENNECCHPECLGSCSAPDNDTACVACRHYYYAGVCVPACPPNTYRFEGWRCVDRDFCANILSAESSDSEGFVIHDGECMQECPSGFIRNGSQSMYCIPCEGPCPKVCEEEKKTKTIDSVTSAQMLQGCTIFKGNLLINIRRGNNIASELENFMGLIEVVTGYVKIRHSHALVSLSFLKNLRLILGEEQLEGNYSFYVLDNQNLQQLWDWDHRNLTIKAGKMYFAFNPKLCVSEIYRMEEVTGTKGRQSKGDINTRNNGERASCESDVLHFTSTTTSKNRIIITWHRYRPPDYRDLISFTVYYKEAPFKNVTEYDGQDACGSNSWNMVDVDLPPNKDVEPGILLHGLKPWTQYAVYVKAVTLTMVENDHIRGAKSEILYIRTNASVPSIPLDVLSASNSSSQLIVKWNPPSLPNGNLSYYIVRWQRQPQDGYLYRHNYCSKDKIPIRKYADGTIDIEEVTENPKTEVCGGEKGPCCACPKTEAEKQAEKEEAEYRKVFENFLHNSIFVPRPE
Chain of Insulin-like growth factor 1 receptor (Homo sapiens) (P08069 741-1367 limits assumed): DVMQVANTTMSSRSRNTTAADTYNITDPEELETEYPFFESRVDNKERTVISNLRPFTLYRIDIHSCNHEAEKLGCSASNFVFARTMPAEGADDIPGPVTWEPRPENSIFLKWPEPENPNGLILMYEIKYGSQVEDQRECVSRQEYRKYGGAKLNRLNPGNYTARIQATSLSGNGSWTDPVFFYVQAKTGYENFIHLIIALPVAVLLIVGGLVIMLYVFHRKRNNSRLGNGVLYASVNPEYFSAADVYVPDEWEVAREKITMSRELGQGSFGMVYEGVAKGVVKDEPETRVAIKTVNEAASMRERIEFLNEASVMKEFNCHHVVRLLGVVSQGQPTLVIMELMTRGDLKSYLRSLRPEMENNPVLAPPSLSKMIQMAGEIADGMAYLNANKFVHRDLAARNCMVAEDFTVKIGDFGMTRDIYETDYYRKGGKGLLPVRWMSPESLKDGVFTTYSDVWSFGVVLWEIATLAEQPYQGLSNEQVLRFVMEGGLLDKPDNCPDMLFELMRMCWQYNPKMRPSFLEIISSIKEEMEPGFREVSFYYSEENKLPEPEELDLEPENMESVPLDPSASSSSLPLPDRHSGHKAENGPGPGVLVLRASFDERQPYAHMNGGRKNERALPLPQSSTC
Chain of Insulin receptor (Homo sapiens) (P06213 28-758 limits assumed): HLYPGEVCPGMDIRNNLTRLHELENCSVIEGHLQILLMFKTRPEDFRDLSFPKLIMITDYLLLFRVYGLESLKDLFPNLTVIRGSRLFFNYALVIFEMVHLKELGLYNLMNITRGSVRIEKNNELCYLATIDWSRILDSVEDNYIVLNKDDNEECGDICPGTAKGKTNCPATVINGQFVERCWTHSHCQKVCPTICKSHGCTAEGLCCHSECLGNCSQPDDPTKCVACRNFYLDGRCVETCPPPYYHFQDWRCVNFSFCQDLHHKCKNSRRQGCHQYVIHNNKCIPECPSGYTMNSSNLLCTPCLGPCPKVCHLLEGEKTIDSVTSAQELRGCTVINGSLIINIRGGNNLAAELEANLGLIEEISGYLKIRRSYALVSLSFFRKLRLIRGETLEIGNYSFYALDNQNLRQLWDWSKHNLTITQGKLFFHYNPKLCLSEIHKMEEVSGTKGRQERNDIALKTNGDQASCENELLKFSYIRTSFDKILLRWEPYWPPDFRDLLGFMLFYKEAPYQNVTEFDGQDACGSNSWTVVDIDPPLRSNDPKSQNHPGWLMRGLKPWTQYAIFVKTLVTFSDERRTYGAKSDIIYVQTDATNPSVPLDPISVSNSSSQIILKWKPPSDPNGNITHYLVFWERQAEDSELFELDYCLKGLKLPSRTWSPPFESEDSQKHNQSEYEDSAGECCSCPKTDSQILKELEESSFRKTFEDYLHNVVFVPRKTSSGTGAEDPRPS
Chain of Insulin receptor (Homo sapiens) (P06213 763-1382 limits assumed): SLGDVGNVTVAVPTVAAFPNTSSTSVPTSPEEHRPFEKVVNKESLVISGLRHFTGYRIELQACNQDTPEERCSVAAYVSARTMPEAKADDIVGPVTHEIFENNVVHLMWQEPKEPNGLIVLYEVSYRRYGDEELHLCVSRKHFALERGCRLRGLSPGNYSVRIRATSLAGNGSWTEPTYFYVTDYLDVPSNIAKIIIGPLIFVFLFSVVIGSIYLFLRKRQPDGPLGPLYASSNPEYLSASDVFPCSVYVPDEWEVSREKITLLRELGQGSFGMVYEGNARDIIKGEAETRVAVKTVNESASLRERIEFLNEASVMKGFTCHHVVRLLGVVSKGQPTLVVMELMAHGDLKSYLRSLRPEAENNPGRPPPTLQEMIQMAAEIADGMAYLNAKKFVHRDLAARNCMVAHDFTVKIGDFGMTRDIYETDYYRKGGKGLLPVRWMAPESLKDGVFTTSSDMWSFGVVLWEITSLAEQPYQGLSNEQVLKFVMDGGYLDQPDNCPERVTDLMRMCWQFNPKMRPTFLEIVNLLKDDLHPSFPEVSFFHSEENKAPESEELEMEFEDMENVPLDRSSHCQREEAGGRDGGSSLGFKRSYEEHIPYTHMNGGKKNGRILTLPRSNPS
Chain of Insulin receptor-related protein (Homo sapiens) (P14616 27-742 limits assumed): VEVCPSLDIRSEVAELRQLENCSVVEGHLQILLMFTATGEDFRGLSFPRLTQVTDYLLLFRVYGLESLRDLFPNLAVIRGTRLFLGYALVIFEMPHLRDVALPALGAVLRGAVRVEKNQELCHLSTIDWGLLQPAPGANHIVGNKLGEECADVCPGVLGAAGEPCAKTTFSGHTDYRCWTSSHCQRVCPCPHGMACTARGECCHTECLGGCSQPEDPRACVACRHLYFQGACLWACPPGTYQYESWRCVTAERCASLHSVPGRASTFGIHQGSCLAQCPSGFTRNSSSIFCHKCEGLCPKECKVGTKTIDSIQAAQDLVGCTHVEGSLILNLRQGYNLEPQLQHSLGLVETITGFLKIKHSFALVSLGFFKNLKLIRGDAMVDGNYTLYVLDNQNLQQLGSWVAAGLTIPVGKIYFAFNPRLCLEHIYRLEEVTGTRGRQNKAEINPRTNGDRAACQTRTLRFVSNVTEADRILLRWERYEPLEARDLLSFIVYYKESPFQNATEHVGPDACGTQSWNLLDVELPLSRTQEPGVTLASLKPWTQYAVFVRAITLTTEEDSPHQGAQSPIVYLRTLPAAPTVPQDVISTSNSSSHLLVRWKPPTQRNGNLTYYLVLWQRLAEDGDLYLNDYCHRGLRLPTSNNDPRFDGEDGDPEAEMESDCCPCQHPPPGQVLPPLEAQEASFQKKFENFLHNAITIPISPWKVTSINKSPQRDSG
Chain of Insulin receptor-related protein (Homo sapiens) (P14616 747-1297 limits assumed): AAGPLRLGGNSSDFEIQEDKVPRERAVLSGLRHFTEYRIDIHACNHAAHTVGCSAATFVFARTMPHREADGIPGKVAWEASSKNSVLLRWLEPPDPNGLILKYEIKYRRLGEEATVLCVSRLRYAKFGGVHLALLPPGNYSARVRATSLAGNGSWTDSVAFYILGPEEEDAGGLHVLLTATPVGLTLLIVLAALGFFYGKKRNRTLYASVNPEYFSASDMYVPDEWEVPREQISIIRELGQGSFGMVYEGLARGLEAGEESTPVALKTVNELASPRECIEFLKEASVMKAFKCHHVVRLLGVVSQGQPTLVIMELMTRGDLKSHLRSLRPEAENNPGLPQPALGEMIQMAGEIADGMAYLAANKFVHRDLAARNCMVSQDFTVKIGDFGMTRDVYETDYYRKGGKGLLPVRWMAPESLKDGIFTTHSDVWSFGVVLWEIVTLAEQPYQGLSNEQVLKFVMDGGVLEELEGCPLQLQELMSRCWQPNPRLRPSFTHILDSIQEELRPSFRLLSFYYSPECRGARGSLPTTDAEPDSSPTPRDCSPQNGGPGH

In the case of `COc1cc2c(cc1OC)-c1n[nH]c(Nc3cccc(F)c3)c1C2`, the residual activity in assay [1] worked out at 43%; in assay [2] it was 78%; in [3], 66%; in [4] it was 109%; in [5], 112%; in [6] it was 101%. Besides, the residual activity amounted to 110% in [7]; 73% in assay [8]; 68% in assay [9]; 76% in assay [10]; 34% in [11]; 99% in assay [12].

Take `Nc1nc(Nc2ccc(S(N)(=O)=O)cc2)nn1C(=O)c1c(F)cccc1F`: the residual activity in [1] stood at 19%; in assay [2], 105%; in assay [3], 62%; in assay [13], 63%; in assay [7], 69%; in [9] it was 43%. Besides, the residual activity in assay [10] turned out to be 96%; in [11], 37%; in [12], 112%; in [14], 57%.

In the case of `Cn1c2ccccc2c2c3c(c4c5ccccc5n(CCC#N)c4c21)CNC3=O`, the residual activity came to 9% in assay [1]; 69% in assay [2]; 63% in assay [3]; 48% in [4]; 19% in [5]; 72% in [6]. For the same molecule, the residual activity was 63% in [7]; 47% in assay [8]; 44% in [9]; -1% in assay [10]; 4% in assay [11]; 69% in assay [12]. Further, the residual activity in assay [14] was 53%; in [15] it was 4%.

As for `CC(C)(C)n1nc(Cc2cccc3ccccc23)c2c(N)ncnc21`, the residual activity in assay [1] amounted to 67%; in assay [2], 78%; in [3] it was 57%; in assay [16] it was 100%; in assay [13], 73%; in assay [4], 99%. Also, the residual activity in assay [5] is 128%; in [6], 104%; in [7], 92%; in assay [17], 98%; in [18], 65%; in assay [19], 95%. Moreover, the residual activity in [20] worked out at 63%; in assay [8], 90%; in [9], 77%; in [10] it was 105%; in assay [11], 81%; in assay [12], 124%. Further, the figures for the residual activity in [14] and in assay [15] were 78% and 107%, respectively.

As for `COc1ccc2c(c1)c(C1=C(c3c[nH]c4ccccc34)C(=O)NC1=O)cn2CCCN(C)C`, the residual activity in assay [1] is 24%; in assay [2] it was 69%; in assay [3], 49%; in [16] it was 101%; in [13] it was 82%; in [4] it was 80%. Also, the residual activity came to 64% in assay [5]; 100% in assay [17]; 73% in [18]; 97% in [19]; 71% in [20]; 81% in [8]. Moreover, the residual activity stood at 75% in [9], 122% in assay [12], 67% in assay [14] and 101% in assay [15].

Consider `O=c1cc(N2CCNCC2)oc2c(-c3ccccc3)cccc12`, for which the residual activity amounted to 54% in assay [1]; 91% in assay [2]; 85% in assay [3]; 97% in [13]; 99% in assay [6]; 82% in assay [7]. Also, the residual activity in assay [18] stood at 94%; in [8], 92%; in assay [9] it was 76%; in assay [10], 93%; in assay [11] it was 96%; in [14] it was 70%. Besides, the residual activity in assay [15] was found to be 83%.
